TDP43 rescue – qHTS of TDP-43 Inhibitors; actives 1.8% (n = 410,000); AID 652104, 2013; Potency, µM (titrated, usually from 46.1 µM), inactives show at the top dose growth rescue (activation), actives largely listed as activators; TDP-43 expressing yeast growth rescue, BacTiter-Glo, 24 h; also: % of control where 0% means no effect; nearly all actives have a fitted effect of over 50% in size
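In this qHTS, compounds that restore growth of yeast expressing TDP-43 appear as activators. Cells (OD600=0.02, galactose medium, raffinose-pregrown) are incubated with compound 24 hr at 30 deg C and growth is quantified by BacTiter-Glo.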
FUS suppressor – qHTS for Suppressors of FUS Proteinopathy: Primary screen using FUS-linked yeast assay | AID 1347120, 2019 | Potency, µM (top dose mostly 76.6 µM), hits mostly activators | S. cerevisiae FUS-expressing, growth rescue, OD600, 24 h | actives 0.24% (n = 390,000);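 also: plate controls were DMSO vehicle for no effect and reference control for full effect; nearly all actives have a fitted effect of over 55% in size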
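Quantitative HTS measuring growth restoration of FUS-toxic yeast. Galactose-induced cells (OD 0.005) were exposed 24hr at 30C to compounds at several concentrations, then absorbance at 600 nm was recorded.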
aSyn rescue – qHTS of alpha-syn Inhibitors; Yeast expressing alpha-synuclein, growth rescue, BacTiter-Glo, 24 h; Potency, µM (doses to about 46.1 µM), for the others: at the top dose growth rescue (activation), actives largely listed as activators; actives 0.14% (n = 370,000); also: % of control where 0% means no effect; nearly all actives have a fitted effect of over 65% in size
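Rescue of yeast growth: cells expressing toxic alpha-synuclein, induced in galactose at OD600 0.02, incubated with compound 24 h at 30 C. ATP luminescence quantified growth; inhibitors of toxicity appear as activators.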
Mito fusion act – qHTS Assay for Small Molecule Inhibitors of Mitochondrial Division or Activators of Mitochondrial Fusion; Potency, µM (doses to about 46.1 µM), for the others: top-dose growth rescue (activation), usual class: activators; S. cerevisiae fusion-defective mutant growth rescue, CellTiterGlo 48 h; AID 485298, 2010; actives 0.23% (n = 320,000); also: % of control where 0% means no effect; nearly all actives have a fitted effect of over 45% in size
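S. cerevisiae fusion-defective temperature-sensitive mutants (e.g. fzo1-1, mgm1-5) grown 48 h at 37C in YPEG (ethanol/glycerol non-fermentable) medium with 23 nl compound per well; growth rescue read as CellTiterGlo luminescence.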
Abeta rescue – qHTS for compounds that reverse cellular toxicity of Amyloid beta (A-beta) peptide in yeast: Primary Screen; yeast expressing A-beta42, growth rescue, OD600, 48 h; response scale: 0% DMSO, 100% iron-clioquinol control; Potency, µM (highest dose often 46.1 µM), hits mostly activators; actives 0.063% (n = 410,000); also: nearly all actives have a fitted effect of over 55% in size
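Growth rescue measured by 600 nm absorbance after 48 h yeast culture at 30 C with compound. Values normalized between DMSO and an equimolar ferric chloride plus clioquinol control.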
Starred values were filed as active, the others as inactive; i = inactive; u = inconclusive; x = no result given; [ ] = another dose, or the depositor's remark. A selection: hits, their analogues and other compounds. The true share with any hit is near 2.2%. Calls follow the shape of the dose curve; as a rule, active = well fitted curve in the direction sought with a large enough effect; inconclusive = small, poorly fitted or top-dose-only effect, or another doubt; inactive = no such curve, though single readings can be large; an effect the other way counts as inactive or inconclusive. Potency is read from the fitted curve at half-maximal effect.

SMILES	TDP43 rescue	FUS suppressor	aSyn rescue	Mito fusion act	Abeta rescue
COc1cc(NC(=O)c2ccccc2Cl)c2ncccc2c1	20µM*	i	3%	-8%	i
C[n+]1ccc(/C=C/c2cc[n+](C)c3ccccc23)c2ccccc21	x	x	-64%	x	x
COC(=O)[C@]12C[C@H](CC(=O)N3CCCCC3)C(=O)N(CCc3ccc(OC)c(OC)c3)C1=C[C@H](C(C)(C)C)O[C@@H]2C	x	i	x	x	x
CC(C)(C)NC(=O)C[n+]1ccc(C(N)=O)cc1	1%	i	35µM*	1%	i
Cc1cc(-c2nc(-c3ccncc3)no2)ccc1[N+](=O)[O-]	11µM*	i	-3%	-21%	i
Cc1ccc(-c2ccc(=O)n(CC(=O)Nc3cccc(C#N)c3)n2)cc1	2%	i	x	x	i
CCOC(=O)CSc1c(-c2cccs2)[nH]c2ccccc12	16µM*	i	4%	14µM*	u
Cc1nc([N+](=O)[O-])cn1CC(O)c1ccc2c(c1)OCO2 (configuration not stated)	x	x	-3%	x	x
O=C(NC(=S)NCCc1ccccc1)c1ccccc1F	11µM*	i	-10%	-16%	i
O=C1ON=C(c2ccccc2)/C1=C/c1ccc(O)c(O)c1	u	i	5µM*	-13%	i
CCOc1ccc(OCC)c(NS(=O)(=O)c2ccc(-c3coc(C)n3)cc2)c1	u	i	x	x	i
O=c1cc(-c2ccccc2)n(S(=O)(=O)c2ccc3ccccc3c2)o1	u	i	20µM*	x	i
COc1ccc2[nH]c(-c3ccccc3)cc2c1	13µM*	i	1%	-21%	i
OC(c1cccc(Cl)c1)c1nc(-c2cc3ccccc3o2)cs1 (configuration not stated)	35µM*	i	-44%	x	i
COc1cc2c(cc1OC)C(C)N(C(=O)c1cc3c(s1)-c1c(C)cccc1OC3)CC2 (configuration not stated)	15%	i	2%	25µM*	i
CC(NC(=O)CCCCCCN1C(=O)c2ccccc2C1=O)c1ccc2c(c1)CCCC2 (configuration not stated)	35µM*	x	-16%	16%	i
CC1CC2(C)CC(C)C1(COC(=O)Nc1ccccc1)CO2 (configuration not stated)	35µM*	i	1%	15%	i
CCN1CCN(Cc2ccc(NC(=O)c3cc(NC(=O)c4cc(-c5ccc(OC)cc5)n[nH]4)cc(OC)c3)cc2C(F)(F)F)CC1	-2%	28µM*	-6%	-7%	i
O=C(/C=C/c1ccccc1)NC(=S)NNC(=O)c1ccco1	11µM*	u	3.5µM*	-8%	i
CCOC(=O)N1CCc2c(sc3c2c(=O)n(Cc2ccccc2)c(=O)n3Cc2cccc(Cl)c2)C1	9%	i	x	x	i
O=C(COC(=O)c1ccc([N+](=O)[O-])o1)Nc1ccc(F)cc1	16µM*	i	-7%	x	i
COc1ccc([N+](=O)[O-])cc1NC(=O)C(C)OC(=O)C1CCCC1 (configuration not stated)	27%	i	-3%	3%	i
CC1=C(c2ccc(Cl)cc2)S(=O)(=O)N=C1N1CCN(c2cccc(C(F)(F)F)c2)CC1	22%	i	x	x	i
COc1cccc(C2Nc3ccccc3C(=O)N2Cc2ccccc2)c1 (configuration not stated)	20%	i	3%	x	i
CCOc1ccc(OCC)c(NC(=O)C2CCCN(S(=O)(=O)c3ccc4c(c3)oc(=O)n4C)C2)c1 (configuration not stated)	-13%	i	x	x	i
SMILES	TDP43 rescue	FUS suppressor	aSyn rescue	Mito fusion act	Abeta rescue
COc1ccccc1NC(=O)CC(=O)Nc1ccccc1OC	2%	i	-10%	-5%	i
O=C(NCC1CC1)c1ccc2nc(-c3ccoc3)c(-c3ccoc3)nc2c1	x	x	2%	x	x
CN(C)C1(CNC(=O)c2cccc(S(=O)(=O)Nc3ccc(Br)cc3)c2)CCCCC1	-1%	i	0%	2%	i
CCN(c1ccc(C)cc1C)S(=O)(=O)c1nnc(NC(=O)C(C)(C)C)s1	0%	i	1%	-12%	i
O=C(C#Cc1ccccc1)c1ccc([N+](=O)[O-])cc1	11µM*	i	-14%	-4%	i
O=C(NNC(=O)c1ccco1)c1ccccc1	-11%	i	-14%	-2%	i
CCc1n[nH]c(=S)n1N=C1CCC(C)CC1 (configuration not stated)	3.5µM*	i	-10%	1%	i
C#CCOc1ccc(-c2nnc(Nc3ccc(NC(C)=O)cc3)c3ccccc23)cc1	19%	i	x	x	i
Cc1sc(NC(=O)c2ccco2)c(C(c2cccnc2)N2CCN(c3ccc(F)cc3)CC2)c1C (configuration not stated)	25µM*	u	u	-34%	i
CN(C)c1ccc(C(I)C(I)c2ccnc3ccccc23)cc1 (configuration not stated)	x	x	0%	x	x
O=C1CS(=O)(=O)C2(C(=O)N(Cc3ccccc3Cl)c3ccccc32)N1c1ccc(F)cc1 (configuration not stated)	u	i	15%	x	i
CC(=O)c1cc(C(=O)c2ccccc2)sc1Nc1ccccc1	35µM*	i	9%	u	i
CC1CN(C(=O)N2CCC(C(=O)NCCC3=CCCCC3)CC2)c2ccccc2O1 (configuration not stated)	0%	i	x	x	i
O=C(CSC1=NCCS1)Nc1ccc(S(=O)(=O)NC2CCCCC2)cc1	-24%	40µM*	3%	0%	i
Cc1cc(=O)n(CC(=O)N2CCN(c3ccccc3F)CC2)c2c1c(C)nn2C	u	i	x	x	i
COc1cc(CC(=O)Nc2c(-c3ccccc3)[nH][nH]c2=O)cc(OC)c1	-5%	i	-4%	x	i
O=C(Nc1ccccc1)N1CCCN(c2ccc(C(F)(F)F)cc2[N+](=O)[O-])CC1	18µM*	i	14%	-1%	i
Cc1cc(C)cc(N2CCn3c2nc2c3c(=O)n(CCc3ccccc3)c(=O)n2C)c1	0%	i	x	x	i
Cc1onc(-c2ccccc2)c1-c1ccnn1C(=O)NC(C)C	11µM*	i	-12%	2%	i
CCOC(=O)c1ccc(NC(=O)c2nc[nH]c2C(=O)N[C@@H](C)C(=O)OC(C)(C)C)cc1	28µM*	i	6%	2%	i
Cc1ccc(Cl)c2sc(N3CCN(C(=O)C4CC4)CC3)nc12	14µM*	u	x	x	i
CN(C)c1ccc(C(CNS(=O)(=O)c2ccc(F)cc2)N2CCCC2)cc1 (configuration not stated)	-6%	i	x	x	i
CCOC(=O)N1CCN(C(=O)C[C@@H]2C[C@@]3(C(=O)OCC)CCC=C3N(Cc3ccc(Cl)cc3Cl)C2=O)CC1	22µM*	u	21%	x	i
ICC[n+]1csc2ccccc21	x	x	-1%	x	x
CCCOc1ccc(-c2nc3ccccc3c(=O)o2)cc1	10%	i	2%	x	i
CCCCn1c(N)c(-c2nc3ccccc3s2)c2c([N+](=O)[O-])nn(C)c(=O)c21	-20%	40µM*	0%	4%	i

Source: PubChem
